Source: a collection of fitness landscapes (doi:10.1016/j.celrep.2020.107928)
Whole data set: some 81,000 sequences, median “one-hybrid fitness for binding NBS DNA” near -0.1, cut for the highest 2% near 0.36. The full list was thinned out, with the highest values kept by preference.

B1: Caulobacter ParB omega fusion; a variant is named by its letters at X, in order, B8GW30 (parent)
chain: MESVVVGEPGMSEGRRGLGRGLSALLGEVDAAPAQAPGEQLGGSREAPIEILQRNPDQPRRTFREEDLEDLSNSIREKGVLQPILVRPSPDTAGEYQIVAGERAWRAAQRAGLKTVPIMVRELDDLAVLEIGIIENVQRADLNVLEEALSYKVLMEKFERTQENIAQTIGKSXSHVANXMRLLXLPDEVQSYLVSGELTAXHARAIAAAADPVALAKQIIEGGLSVRETEALARKAPNLSAGKSKGGRPPRVKDTDTQALESDLSSVLGLDVSIDHRGSTGTLTITYATLEQLDDLCNRLTRGI

Variants of: B1
Test: one-hybrid fitness for binding NBS DNA (the Noc-binding site; scaled: cognate 1, non-cognate 0); higher = stronger binding
Settings: with NBS DNA site
In short: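 Pre- and post-selection plasmids were Illumina-sequenced, three replicate libraries were pooled, and any variant with under 10 reads was removed. The libraries were Caulobacter ParB with four specificity codons randomised, selected in E. coli USO through a HIS3 reporter whose site is 19 bp from the promoter. Cells grew 48 hours at 37°C on M9 without histidine, with 0.1 mM IPTG and 5 mM 3-AT. Fitness is the log change in variant-to-wild-type read ratio, rescaled against cognate and non-cognate.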

Row | Variant | one-hybrid fitness for binding NBS DNA
1 | SQRN | ≤ 0.2
2 | VTPF | ≤ 0.2
3 | LTHI | ≤ 0.2
4 | PWLV | ≤ 0.2
5 | QQFC | ≤ 0.2
6 | QQVC | ≤ 0.2
7 | QQNC | 0.265
8 | QQRC | 0.455
9 | QQYC | ≤ 0.2
10 | QQFG | ≤ 0.2
11 | QQKY | 0.63
12 | QQKG | 0.437
13 | QQDY | ≤ 0.2
14 | QQVG | ≤ 0.2
15 | QQKC | 0.449
16 | QQVY | ≤ 0.2
17 | RRWI | 0.2
18 | GLIT | ≤ 0.2
19 | LTTA | ≤ 0.2
20 | AREP | ≤ 0.2
21 | GRTD | ≤ 0.2
22 | PMHT | ≤ 0.2
23 | PPTR | ≤ 0.2
24 | KSNL | ≤ 0.2
25 | THKH | ≤ 0.2
26 | WPSG | ≤ 0.2

Row | Variant | one-hybrid fitness for binding NBS DNA
27 | GFYT | ≤ 0.2
28 | QQRM | 0.459
29 | QQRY | 0.597
30 | QQYM | ≤ 0.2
31 | QQKN | 0.464
32 | QQKS | 0.714
33 | QQFM | ≤ 0.2
34 | QQYY | ≤ 0.2
35 | QQVS | 0.33
36 | QQFY | ≤ 0.2
37 | NQKS | ≤ 0.2
38 | TWEG | ≤ 0.2
39 | PTGW | ≤ 0.2
40 | RYQK | ≤ 0.2
41 | KVTF | ≤ 0.2
42 | WKWG | ≤ 0.2
43 | DWIC | ≤ 0.2
44 | LTTQ | ≤ 0.2
45 | SPPV | ≤ 0.2
46 | QQDG | ≤ 0.2
47 | QQPK | ≤ 0.2
48 | QQDM | ≤ 0.2
49 | QQKM | 0.476
50 | QQVM | ≤ 0.2
51 | QQKK | 0.506
52 | QQRK | 0.499

Row | Variant | one-hybrid fitness for binding NBS DNA
53 | QQAK | ≤ 0.2
54 | QQYK | ≤ 0.2
55 | QQRG | 0.407
56 | QQDK | ≤ 0.2
57 | QQYG | ≤ 0.2
58 | ASHP | ≤ 0.2
59 | HWMG | ≤ 0.2
60 | ITPE | ≤ 0.2
61 | GQNS | ≤ 0.2
62 | TPEF | ≤ 0.2
63 | IIVG | ≤ 0.2
64 | NNMC | ≤ 0.2
65 | QQKP | 0.336
66 | QQKD | 0.345
67 | QQKH | 0.657
68 | SQHR | ≤ 0.2
69 | QRGI | 0.37
70 | IDCI | ≤ 0.2
71 | QSRI | 0.338
72 | QPRI | ≤ 0.2
73 | QRYI | 0.254
74 | QSGI | ≤ 0.2
75 | IDPI | ≤ 0.2
76 | IDNI | 0.591
77 | QREI | ≤ 0.2
78 | QRRI | 0.43

Row | Variant | one-hybrid fitness for binding NBS DNA
79 | QCGI | ≤ 0.2
80 | QCRI | 0.407
81 | PDRM | ≤ 0.2
82 | MWKT | ≤ 0.2
83 | DTEY | ≤ 0.2
84 | DDNC | ≤ 0.2
85 | PMEV | ≤ 0.2
86 | FFGC | ≤ 0.2
87 | MTER | ≤ 0.2
88 | QTRI | 0.478
89 | QTYI | ≤ 0.2
90 | QCNI | ≤ 0.2
91 | QTDI | ≤ 0.2
92 | QRNI | 0.403
93 | QRDI | ≤ 0.2
94 | HLFS | ≤ 0.2
95 | RRGD | ≤ 0.2
96 | RRGP | ≤ 0.2
97 | RRGN | 0.324
98 | RRGS | 0.55
99 | RRGM | 0.237
100 | RRGH | 0.44
101 | PPPL | ≤ 0.2
102 | GQQS | ≤ 0.2
103 | RDPN | ≤ 0.2
104 | DGTL | ≤ 0.2

Row | Variant | one-hybrid fitness for binding NBS DNA
105 | SCPT | ≤ 0.2
106 | RTKM | 0.303
107 | RTKR | 0.866
108 | RTVR | 0.416
109 | RTKG | 0.223
110 | WTEY | ≤ 0.2
111 | YTWG | ≤ 0.2
112 | PYNR | ≤ 0.2
113 | QHQS | 0.394
114 | QSQS | 0.36
115 | QMQH | ≤ 0.2
116 | QMQS | 0.394
117 | QHQN | ≤ 0.2
118 | QCQS | 0.448
119 | QMQP | ≤ 0.2
120 | QPQS | ≤ 0.2
121 | QHIS | 0.258
122 | CTNW | ≤ 0.2
123 | LAHD | ≤ 0.2
124 | LHIV | ≤ 0.2
125 | RPMT | ≤ 0.2
126 | RTMK | ≤ 0.2
127 | RCMT | 0.492
128 | RFMT | ≤ 0.2
129 | RKMT | 0.587
130 | RKMM | ≤ 0.2

Row | Variant | one-hybrid fitness for binding NBS DNA
131 | RRMT | 0.776
132 | RSMT | 0.305
133 | RRMY | 0.338
134 | RTMT | 0.491
135 | RTMG | ≤ 0.2
136 | RRMM | 0.221
137 | PHSL | ≤ 0.2
138 | GMRS | ≤ 0.2
139 | SYNI | ≤ 0.2
140 | EIAA | ≤ 0.2
141 | WPVG | ≤ 0.2
142 | AYDR | ≤ 0.2
143 | PHAW | ≤ 0.2
144 | RMQD | ≤ 0.2
145 | RMQP | ≤ 0.2
146 | RMIT | 0.253
147 | RMST | 0.483
148 | RMGK | ≤ 0.2
149 | RMLT | 0.347
150 | RMQT | 0.371
151 | RMSK | ≤ 0.2
152 | RMSG | ≤ 0.2
153 | RMGF | ≤ 0.2
